Bioassay records from PubChem BioAssay.
Rab9 prom act: qHTS Assay for Rab9 Promoter Activators | Potency, µM (highest dose often 9.22 µM), without a hit: at the top dose activation, negative = inhibition, usual class: activators | actives 2.8% (n = 320,000) | AID 485297, 2010 | Huh7 Rab9 promoter-luciferase reporter, luminescence, 24 h; note: % of control where 0% means no effect; nearly all actives have a fitted effect of over 60% in size
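Steps: seed 1500 Huh7 Rab9-luc cells per well, rest 2 h at 37 °C; add compound in DMSO; incubate 24 h; add luciferase reagent, 10 min ambient; read luminescence.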
NPC1 prom act: qHTS Assay for NPC1 Promoter Activators | Potency, µM (doses to about 9.22 µM), without a hit: top-dose activation, actives largely listed as activators | Huh7 NPC1 promoter luciferase reporter, 24 h | AID 485313, 2010 | actives 2.4% (n = 320,000); note: % of control where 0% means no effect; nearly all actives have a fitted effect of over 60% in size
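Luciferase expression driven by the NPC1 promoter was measured in stably transfected Huh7 cells after a 24 h compound incubation, using a luciferase reagent and a luminescence read.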
SMN2 splice enh: qHTS Assay for Enhancers of SMN2 Splice Variant Expression. Potency, µM (titrated, usually from 46.1 µM), for inactives: at the top dose activity change, positive = activation, hits mostly activators. HEK293 SMN2-luciferase splicing reporter, luminescence, 30-36 h. actives 2.8% (n = 210,000); note: % of control where 0% means no effect; nearly all actives have a fitted effect of over 55% in size
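HEK293 cells carry an SMN2 minigene-luciferase reporter in which exon 7 inclusion puts luciferase in frame. Cells were seeded at 2000 cells/well, attached for 10-12 hours, then exposed to compounds for 30-36 hours at 37C before ONE-Glo luminescence.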
FLuc modulator: qHTS profiling assay for firefly luciferase inhibitor/activator using purifed enzyme and Km concentrations of substrates (counterscreen for miR-21 project); Luciferin 4-monooxygenase (Photinus pyralis), P08659; purified FLuc, Km substrates, luminescence inhibition; Potency, µM (top dose mostly 57.5 µM), for inactives: at the top dose activity change, negative = inhibition, usual class: inhibitors; actives 6.9% (n = 360,000); AID 588342, 2011;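 note: plate controls were vehicle for no effect and reference inhibitor for full effect; nearly all actives have a fitted effect of over 55% in size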
Target sequence (P08659 whole entry, looked up): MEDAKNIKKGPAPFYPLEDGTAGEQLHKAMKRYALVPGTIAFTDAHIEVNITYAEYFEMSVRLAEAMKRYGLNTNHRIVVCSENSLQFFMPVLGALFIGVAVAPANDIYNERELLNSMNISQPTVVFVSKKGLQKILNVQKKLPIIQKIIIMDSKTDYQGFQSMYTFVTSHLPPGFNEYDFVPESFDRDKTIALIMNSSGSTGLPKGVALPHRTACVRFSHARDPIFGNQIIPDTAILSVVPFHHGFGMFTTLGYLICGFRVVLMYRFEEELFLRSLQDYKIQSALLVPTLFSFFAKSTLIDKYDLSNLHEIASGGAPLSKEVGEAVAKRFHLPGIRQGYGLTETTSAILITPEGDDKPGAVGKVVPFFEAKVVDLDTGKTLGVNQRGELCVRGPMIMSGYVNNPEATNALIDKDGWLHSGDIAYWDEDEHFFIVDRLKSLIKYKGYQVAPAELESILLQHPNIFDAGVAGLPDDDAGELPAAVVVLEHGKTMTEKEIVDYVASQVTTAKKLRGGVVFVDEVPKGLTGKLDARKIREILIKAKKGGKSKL
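Biochemical qHTS of compounds, final roughly 60 µM downward over six points, against 10 nM purified firefly luciferase using Km concentrations of substrates (10 uM D-luciferin, 10 uM ATP) in Tris acetate pH 7.5 buffer; luminescence output.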
ELG1 DNA repair: qHTS screen for small molecules that inhibit ELG1-dependent DNA repair in human embryonic kidney (HEK293T) cells expressing luciferase-tagged ELG1 | HEK293T ELG1-luciferase reporter, luminescence, 16 h; DNA damage induced by 5-fluorouridine | Potency, µM (highest dose often 46.1 µM), for inactives: at the highest dose activity change, negative = inhibition, actives largely listed as inhibitors | actives 2.3% (n = 330,000); note: % is set by controls: 0 for no effect and ±100 for the full control effect; nearly all actives have a fitted effect of over 55% in size
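5-Fluorouridine DNA damage + compound/DMSO, 2,000 cells/well, 16 h, 37 °C/5% CO2. ONE-Glo, 30 min RT, luminescence. Readout = decrease in reporter signal.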
ELG1 genotox: qHTS screen for small molecules that induce genotoxicity in human embryonic kidney (HEK293T) cells expressing luciferase-tagged ELG1; Potency, µM (highest dose often 46 µM), inactives show at the top dose activity change, positive = activation, most hits filed as activators; HEK293T ELG1-luciferase reporter, luminescence, 16 h; AID 504466, 2011; actives 1.3% (n = 330,000); note: % of control where 0% means no effect; nearly all actives have a fitted effect of over 60% in size
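After overnight (16 hr) compound treatment at 37 °C, ELG1-luciferase HEK293T cells were lysed with ONE-Glo; luminescence quantified 30 min later at room temperature.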
* = called active by the depositor; ? = inconclusive; / = no result shown; [ ] = dose if it differs, or a comment. The list is not random: actives were taken first. Their share in the collection is about 9.4%. Calls come from the whole dose curve; as a rule, active = well fitted curve in the direction sought with a large enough effect; inconclusive = small, poorly fitted or top-dose-only effect, or another doubt; inactive = no such curve, though single readings can be large; an effect the other way counts as inactive or inconclusive. Potency is the fitted concentration of half-maximal effect.

SMILES	Rab9 prom act	NPC1 prom act	SMN2 splice enh	FLuc modulator	ELG1 DNA repair	ELG1 genotox
Cc1ccc(NC(=O)C2CCN(S(=O)(=O)c3cccc4nsnc34)CC2)cc1	/	/	-11%	-8%	/	/
CCC(=O)N1CCCc2cc(S(=O)(=O)N3CCC(C(=O)NC4CCC(C)CC4)CC3)ccc21 (stereo not given)	/	/	/	-3%	/	/
COCCCn1c(C(=O)NCCN2CCOCC2)cc2c(=O)n3cccc(C)c3nc21	13%	1%	/	1%	-16%	-6%
COc1ccc2c(c1)CC/C(=C/c1ccccn1)C2=O	?	?	/	5.4µM*	?	15%
Cc1ccc(NC(=O)C2CCCN(c3ncccn3)C2)cc1F (stereo not given)	?	3.5µM*	18µM*	11µM*	?	9.2µM*
CC1CCc2c(sc3ncn(CCO)c(=O)c23)C1 (stereo not given)	2.5µM*	?	13µM*	17µM*	?	21µM*
Cc1nn(C)c(C)c1CNC(=O)Nc1ccc(Cl)cc1	3.2µM*	?	27%	?	?	?
COc1ccc(C(=O)NNC2=NS(=O)(=O)c3ccccc32)cc1OC	-2%	1%	/	15µM*	2%	-5%
COc1ccc(-c2ccc(CCC(=O)O)n2CC(=O)Nc2cccc(Cl)c2C)cc1	/	/	-2%	?	/	/
COc1ccc(C(=O)CN2C(=O)c3ccccc3S2(=O)=O)cc1	?	-32%	/	13µM*	?	-9%
Cc1ccc(C)c(NC(=S)c2ccc3ccccc3n2)c1	3.2µM*	?	11µM*	5.4µM*	?	?
COC(=O)CCCC(=O)O	/	/	-2%[9.22 µM]	/	/	/
CCN1CCN(c2nc(-c3ccccn3)nc3ccccc23)CC1	1%	0%	?	0%	?	-8%
O=C(Nc1nc(-c2nc3ccccc3s2)cs1)C1CC1	0.71µM*	1.4µM*	7.1µM*	3µM*	?	2.6µM*
COc1ccccc1N1CCN(S(=O)(=O)c2c(C)nc3sccn3c2=O)CC1	/	/	/	0%	/	/
CCCCN(c1ccccc1)S(=O)(=O)c1cc2c3c(c1)C(C)C(=O)N3CCC2 (stereo not given)	/	/	/	1%	/	/
COc1ccc(C(=O)N/N=C/c2cn[nH]c2-c2ccc(OC)cc2OC)cc1	2%	1%	-7%	?	-6%	1%
COc1ccc(C(=O)NCC(c2ccc(N(C)C)cc2)N2CCc3ccccc32)cc1OC (stereo not given)	/	/	/	-1%	/	/
O=C(Nc1cnc2sccn2c1=O)c1ccc(Cl)cc1Cl	1µM*	0.45µM*	8.9µM*	2.1µM*	?	2.6µM*
COC(=O)c1c(C)sc(-c2c(-c3ccc(F)cc3)[nH]c3[nH]c(=O)[nH]c(=O)c23)c1O	/	/	/	-18%	/	/
Cc1cccc(Cn2cc(C(=O)Nc3ccc(S(N)(=O)=O)cc3)ccc2=O)c1	/	/	/	1%	/	/
Cc1cc(NC(=O)CSc2nc3c([nH]c4ccccc43)c(=O)n2-c2ccccc2F)no1	7%	0%	/	-2%	21µM*	-12%
O=C(Nc1ncc(Cc2ccccc2)s1)C1CCCO1 (stereo not given)	2.2µM*	1.1µM*	5µM*	4.3µM*	?	?
Cc1ccc(-c2nc3cccnc3s2)cc1NS(=O)(=O)c1ccc2c(c1)CCCC2	-1%	-4%	20%	-18%	?	1%
C[C@]12O[C@H]1[C@@H](O)C(Br)=C(CO)[C@H]2O	/	/	-2%	/	/	/
Cc1csc(NC(=O)CSc2nnc(NC(=O)NC(C)(C)C)s2)n1	4%	3%	/	6µM*	?	26%
